# Screening data (PubChem BioAssay)
# Only some compounds are listed: those with a hit (about 2.4% of all), similar ones and a draw of the others.
# D2 PAM-1 – HTS Assay for Positive Allosteric Modulators of the Human D2 Dopamine Receptor: Primary Screen for Potentiators | HEK293 T-REx D2, calcium flux, EC20 dopamine potentiation | hit rate 0.34% among 340,000 | potentiation, % at 10 µM;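 active = potentiation over 3 SD above the plate norm, cut at about 30% in these data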
# Target sequence (P14416 whole entry, looked up): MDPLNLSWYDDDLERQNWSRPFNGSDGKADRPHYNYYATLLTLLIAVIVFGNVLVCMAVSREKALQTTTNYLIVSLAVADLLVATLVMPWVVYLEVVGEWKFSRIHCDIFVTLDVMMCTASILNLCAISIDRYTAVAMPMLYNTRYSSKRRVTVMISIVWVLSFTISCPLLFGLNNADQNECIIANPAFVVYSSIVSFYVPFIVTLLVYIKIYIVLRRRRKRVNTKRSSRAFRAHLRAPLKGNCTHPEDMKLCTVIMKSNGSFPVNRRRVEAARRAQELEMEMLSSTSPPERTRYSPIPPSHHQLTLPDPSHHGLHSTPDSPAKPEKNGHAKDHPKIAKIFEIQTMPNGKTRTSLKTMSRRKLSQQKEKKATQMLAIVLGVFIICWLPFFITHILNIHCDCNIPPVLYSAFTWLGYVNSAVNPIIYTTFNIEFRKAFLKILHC
#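 Using a no-wash calcium dye in inducible, force-coupled HEK293 Trex cells expressing D2, we tracked fluorescence each second for 180 s after compound, then for 180 s after EC20 dopamine to detect augmented signalling.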
# D2 antag – HTS Assay for Allosteric Antagonists of the Human D2 Dopamine Receptor: Primary Screen for Antagonists; inhibition, % at 10 µM; D(2) dopamine receptor (Homo sapiens), P14416; hit rate 2% among 340,000; HEK293 TREx D2 cells, calcium flux, dopamine EC80; in the data active = inhibition above about 30%; inactive = below that, where a call was filed
#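 Calcium flux kinetic readout in an inducible HEK293 TREx D2 line plated overnight at 30 C. After 180 s compound exposure, an EC80 dopamine challenge follows with another 180 s kinetic read to detect antagonism.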
# D2 ag-1 – Beta-Arrestin HTS for Positive Allosteric Modulators of the Human D2 Dopamine Receptor: Agonists | DiscoveRx PathHunter D2 beta-arrestin, luminescence, 90 min; 100% = 57 uM dopamine signal | activation, % (test concentration not listed) | hit rate 0.084% among 360,000; in the data active = activation above about 40%
#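 DiscoveRx PathHunter D2 beta-arrestin cells (2,100/well) attached overnight, then compound-stimulated 90 min at 37 C in HBSS/10 mM HEPES/0.1% Tween-20 buffer; beta-galactosidase complementation read by luminescence after 1 h at ambient temperature. Dopamine 57 uM final (EC100) as control.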
# D2 ag-2 – HTS Assay for Allosteric Agonists of the Human D2 Dopamine Receptor: Primary Screen for Agonists; D(2) dopamine receptor (Homo sapiens), P14416; HEK293 T-REx D2 cells, calcium flux agonist mode; activation, % at 2 µM; hit rate 0.53% among 340,000;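 active = activation over 3 SD above normal in the single-dose calcium agonist read, cut at about 30% in these data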
#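 Agonism is scored from calcium flux in a force-coupled, inducible HEK293 cell line expressing D2, read kinetically for 180 s after compound addition against dopamine controls.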
# D2 PAM-2 – Beta-Arrestin HTS for Positive Allosteric Modulators of the Human D2 Dopamine Receptor: Potentiators | hit rate 0.23% among 360,000 | DiscoveRx D2 beta-arrestin cells, luminescence, 90 min; 100% = 57 uM dopamine signal | potentiation, % (test concentration not listed) | AID 624464, 2012 | D(2) dopamine receptor (Homo sapiens), P14416; in the data active = potentiation above about 50%
#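 PathHunter D2 cells, attached overnight at 37 deg C, received compound in DMSO plus dopamine at EC20 (50 nM final) for 90 min at 37 deg C. Beta-arrestin recruitment was read as luminescence after 1 h with detection reagent at ambient temperature.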
# Numbers stand for hits; – = inactive; ? = inconclusive; · = not tested or not shown.
SMILES,D2 PAM-1,D2 antag,D2 ag-1,D2 ag-2,D2 PAM-2
COc1ccc2ccccc2c1CN1CCN(C)CC1,–,40,–,–,–
COc1ccccc1N1CCN(CCCn2c(=S)[nH]c3ccccc3c2=O)CC1,–,82,–,–,–
O=C(c1cccn1-c1nnc(N2CCCCC2)s1)N1CCN(c2ccc(Cl)cc2)CC1,–,·,·,–,·
N#C/C(=C/c1ccc(-c2ccc(S(N)(=O)=O)cc2)o1)C(=O)Nc1ccccc1,–,–,–,–,–
Cc1c(NC(=O)CSCc2ccc(Br)cc2)c(=O)n(-c2ccccc2)n1C,–,42,–,–,–
O=[N+]([O-])c1ccccc1OCCNCc1ccccc1,–,78.1,–,–,–
CCc1cccc(C)c1NC(=O)CCS(=O)(=O)c1ccc2c(c1)oc(=O)n2C,–,·,·,–,·
O=C(Nc1cccc(C(F)(F)F)c1)c1ccc(Cn2cc(Br)cn2)o1,–,35,–,–,–
O=C(Nc1ccccc1)c1cccc(N2C(=O)C3C4C=CC(C5CC45)C3C2=O)c1 (stereo not given),–,32,–,–,–
COc1cccc(C(=O)N(c2ccc(OC)cc2OC)C2C=CS(=O)(=O)C2)c1 (stereo not given),–,30.5,–,–,–
COc1ccc(CCN2C(=O)c3[nH]nc(-c4ccccc4O)c3C2c2cccc(Cl)c2)cc1 (stereo not given),–,–,–,–,91
COC(=O)c1ccccc1OCCN1CCCCCC1,–,39,–,–,–
O=C(Nc1c(C(=O)Nc2ccccc2F)oc2ccccc12)c1cc2ccccc2o1,–,·,·,–,·
Cc1ccc(S(=O)(=O)N(C)C)cc1NC(=S)N1CCc2ccccc21,–,55,–,–,–
Cc1ccc(C)c(OCCCN2CCc3ccccc3C2)c1,–,70,–,–,–
Cc1cc(=O)oc2cc(OC(=O)c3cncc(Br)c3)ccc12,–,30.8,–,–,–
N#C/C(=C\c1ccc(O)c([N+](=O)[O-])c1)C(=O)NCc1ccccc1,–,–,–,–,–
NNC(=O)CN1C(c2cccc(Cl)c2)=Nc2ccc(Br)cc2C1c1ccccc1 (stereo not given),–,33.9,–,–,–
Cc1ccc2nc3ccc(N4CCCC4)nn3c(=O)c2c1,–,–,–,–,–
Cc1nc(/N=C(\N)NC(=O)c2ccccc2)nc2ccccc12,–,–,–,–,–
COc1ccc(C)cc1NC(=O)N1CCN(c2nnc(C)c3c(C)n(-c4ccccc4)nc23)CC1,–,·,·,–,·
CCNC(=S)N1CCN(CCN2C(=O)c3cccc4cccc(c34)C2=O)CC1,–,43.5,–,–,–
Cn1c(=O)[nH]c(=O)c2c1nc(CN1CCN(c3ccccc3)CC1)n2Cc1c(F)cccc1Cl,–,·,·,–,·
Cc1cc(-c2ccc(C)c(S(=O)(=O)NCCc3ccccc3)c2)on1,–,·,·,–,·
Cc1cc(C(=O)Nc2ccccc2C)on1,–,–,–,–,–
SMILES,D2 PAM-1,D2 antag,D2 ag-1,D2 ag-2,D2 PAM-2
O=C(Nc1ccc(F)cc1F)c1noc2c1CCc1ccccc1-2,–,·,·,–,·
O=C(NCc1ccccc1F)c1ccc2ccccc2n1,33.6,–,–,–,–
Cc1nnc2ccc(-c3ccc(NS(C)(=O)=O)cc3)nn12,–,32.6,–,–,–
CCN1CCc2nc3sc(C(=O)Nc4cccc(Cl)c4C)c(N)c3cc2C1,–,·,·,–,·
COc1ccc(OCc2nc3ccccc3n2C(C)c2ccccc2)cc1 (stereo not given),–,·,·,–,·
COc1ccc(CCNC2CCc3ccccc3C2)cc1 (stereo not given),–,81.0,–,–,–
Cn1c(CN2CCCCC2)nc2cc(NC(=O)c3ccccc3)ccc21,–,36,?,34,–
COc1ccc(C2NC(=O)NC(C)=C2C(=O)Nc2cc(C)cc(C)c2)c(OC)c1 (stereo not given),–,·,·,–,·
